# Laboratory results taken from publication PMC12820563, “FoxP3 forms a head-to-head dimer in vivo and stabilizes its multimerization on adjacent microsatellites”.
# Whole data set: some 16,000 sequences, median “rpm ratio (pull-down/input)” near 0.94, cut for the highest 2% near 1.7. The entries come from a sample that favours the highest values as a whole.
# Biological target: T1, MBP-FoxP1dN (Mus musculus, UniProt P58462 326-579)
# T1 sequence: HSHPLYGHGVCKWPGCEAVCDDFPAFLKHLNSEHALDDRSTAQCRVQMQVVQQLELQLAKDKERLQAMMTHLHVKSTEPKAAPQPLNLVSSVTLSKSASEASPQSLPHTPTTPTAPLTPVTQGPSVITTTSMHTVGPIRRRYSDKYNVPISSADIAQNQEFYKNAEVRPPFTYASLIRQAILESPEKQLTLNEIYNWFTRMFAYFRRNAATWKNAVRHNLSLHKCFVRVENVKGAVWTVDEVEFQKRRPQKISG
# Experiment: PD-seq (MBP pull-down with sequencing); 20 mM Tris-HCl pH 7.5, 100 mM NaCl, 1.5 mM MgCl2, 0.4 uM protein, 0.1 uM dsDNA library, 30 min, room temperature, amylose pull-down; high values mean tight binding
# Details: protein: recombinant; tags: His6-MBP; chain copies: 2; dsDNA, one strand shown
# In short: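 A degenerate double-stranded DNA library, filled in with Klenow, was added at 0.1 µM to 0.4 µM His6-MBP-tagged mouse FoxP3 or FoxP1 fragment lacking the N-terminus, expressed in E. coli. Incubation lasted 30 min at room temperature in Tris pH 7.5 buffer with NaCl and MgCl2, after which complexes were collected on amylose resin, washed three times, digested with proteinase K to free the DNA, barcoded by PCR and sequenced by Illumina. Binding is the pooled-replicate reads-per-million enrichment of pull-down over input.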
row,Sequence,binding signal
1,GATGATTGTTCTCCCAGCTGATGAATTTGCTGGGTCGAGTAAACAAATTTTCCTAATCTTTCTGTTCAAGCGCCATCTAC,0.859 RPM ratio (pull-down/input)
2,GATGATTGTTCTCCCAGCTGATGAATTCCATGTGTCGAGTAAACAAATTTTCCTAATCTTTCTGTTCAAGCGCCATCTAC,0.939 RPM ratio (pull-down/input)
3,GATGATTGTTCTCCCAGCTGATGAATTCCTTTATTCGAGTAAACAAATTTTCCTAATCTTTCTGTTCAAGCGCCATCTAC,0.944 RPM ratio (pull-down/input)
4,GATGATTGTTCTCCCAGCTGATGAATTATTCTTATCGAGTAAACAAATTTTCCTAATCTTTCTGTTCAAGCGCCATCTAC,1.08 RPM ratio (pull-down/input)
5,GATGATTGTTCTCCCAGCTGATGAATTTACAAAATCGAGTAAACAAATTTTCCTAATCTTTCTGTTCAAGCGCCATCTAC,1.74 RPM ratio (pull-down/input)
6,GATGATTGTTCTCCCAGCTGATGAATTGGTGTGGTCGAGTAAACAAATTTTCCTAATCTTTCTGTTCAAGCGCCATCTAC,1.04 RPM ratio (pull-down/input)
7,GATGATTGTTCTCCCAGCTGATGAATTGTAAATATCGAGTAAACAAATTTTCCTAATCTTTCTGTTCAAGCGCCATCTAC,2.72 RPM ratio (pull-down/input)
8,GATGATTGTTCTCCCAGCTGATGAATTGTGTGTGTCGAGTAAACAAATTTTCCTAATCTTTCTGTTCAAGCGCCATCTAC,1.52 RPM ratio (pull-down/input)
9,GATGATTGTTCTCCCAGCTGATGAATTTTCAACATCGAGTAAACAAATTTTCCTAATCTTTCTGTTCAAGCGCCATCTAC,1.14 RPM ratio (pull-down/input)
10,GATGATTGTTCTCCCAGCTGATGAATTTACAACATCGAGTAAACAAATTTTCCTAATCTTTCTGTTCAAGCGCCATCTAC,1.67 RPM ratio (pull-down/input)
11,GATGATTGTTCTCCCAGCTGATGAATTGATTATATCGAGTAAACAAATTTTCCTAATCTTTCTGTTCAAGCGCCATCTAC,1.26 RPM ratio (pull-down/input)
12,GATGATTGTTCTCCCAGCTGATGAATTATCGTGTTCGAGTAAACAAATTTTCCTAATCTTTCTGTTCAAGCGCCATCTAC,1.08 RPM ratio (pull-down/input)
13,GATGATTGTTCTCCCAGCTGATGAATTTTATATGTCGAGTAAACAAATTTTCCTAATCTTTCTGTTCAAGCGCCATCTAC,0.988 RPM ratio (pull-down/input)
14,GATGATTGTTCTCCCAGCTGATGAATTTGGTATTTCGAGTAAACAAATTTTCCTAATCTTTCTGTTCAAGCGCCATCTAC,1.07 RPM ratio (pull-down/input)
15,GATGATTGTTCTCCCAGCTGATGAATTGACGAACTCGAGTAAACAAATTTTCCTAATCTTTCTGTTCAAGCGCCATCTAC,1.03 RPM ratio (pull-down/input)
16,GATGATTGTTCTCCCAGCTGATGAATTTGCATCCTCGAGTAAACAAATTTTCCTAATCTTTCTGTTCAAGCGCCATCTAC,1.77 RPM ratio (pull-down/input)
17,GATGATTGTTCTCCCAGCTGATGAATTTCCGAAGTCGAGTAAACAAATTTTCCTAATCTTTCTGTTCAAGCGCCATCTAC,0.787 RPM ratio (pull-down/input)
18,GATGATTGTTCTCCCAGCTGATGAATTTGTTATCTCGAGTAAACAAATTTTCCTAATCTTTCTGTTCAAGCGCCATCTAC,1.76 RPM ratio (pull-down/input)
19,GATGATTGTTCTCCCAGCTGATGAATTGTTGCTGTCGAGTAAACAAATTTTCCTAATCTTTCTGTTCAAGCGCCATCTAC,2 RPM ratio (pull-down/input)
20,GATGATTGTTCTCCCAGCTGATGAATTTTAGGGATCGAGTAAACAAATTTTCCTAATCTTTCTGTTCAAGCGCCATCTAC,0.823 RPM ratio (pull-down/input)

row,Sequence,binding signal
1,GATGATTGTTCTCCCAGCTGATGAATTAACGAGCTCGAGTAAACAAATTTTCCTAATCTTTCTGTTCAAGCGCCATCTAC,0.81 RPM ratio (pull-down/input)
2,GATGATTGTTCTCCCAGCTGATGAATTTGTGAGCTCGAGTAAACAAATTTTCCTAATCTTTCTGTTCAAGCGCCATCTAC,0.999 RPM ratio (pull-down/input)
3,GATGATTGTTCTCCCAGCTGATGAATTAGTGTTATCGAGTAAACAAATTTTCCTAATCTTTCTGTTCAAGCGCCATCTAC,1.8 RPM ratio (pull-down/input)
4,GATGATTGTTCTCCCAGCTGATGAATTAGGAACGTCGAGTAAACAAATTTTCCTAATCTTTCTGTTCAAGCGCCATCTAC,0.882 RPM ratio (pull-down/input)
5,GATGATTGTTCTCCCAGCTGATGAATTATGGTTTTCGAGTAAACAAATTTTCCTAATCTTTCTGTTCAAGCGCCATCTAC,1.24 RPM ratio (pull-down/input)
6,GATGATTGTTCTCCCAGCTGATGAATTTAGGAGATCGAGTAAACAAATTTTCCTAATCTTTCTGTTCAAGCGCCATCTAC,0.968 RPM ratio (pull-down/input)
7,GATGATTGTTCTCCCAGCTGATGAATTGATCTTCTCGAGTAAACAAATTTTCCTAATCTTTCTGTTCAAGCGCCATCTAC,0.956 RPM ratio (pull-down/input)
8,GATGATTGTTCTCCCAGCTGATGAATTATGTTCTTCGAGTAAACAAATTTTCCTAATCTTTCTGTTCAAGCGCCATCTAC,1.15 RPM ratio (pull-down/input)
9,GATGATTGTTCTCCCAGCTGATGAATTTTTTATATCGAGTAAACAAATTTTCCTAATCTTTCTGTTCAAGCGCCATCTAC,1.08 RPM ratio (pull-down/input)
10,GATGATTGTTCTCCCAGCTGATGAATTGAGGTCTTCGAGTAAACAAATTTTCCTAATCTTTCTGTTCAAGCGCCATCTAC,0.786 RPM ratio (pull-down/input)
11,GATGATTGTTCTCCCAGCTGATGAATTATTGTCATCGAGTAAACAAATTTTCCTAATCTTTCTGTTCAAGCGCCATCTAC,1.86 RPM ratio (pull-down/input)
12,GATGATTGTTCTCCCAGCTGATGAATTCCCTCGGTCGAGTAAACAAATTTTCCTAATCTTTCTGTTCAAGCGCCATCTAC,0.759 RPM ratio (pull-down/input)
13,GATGATTGTTCTCCCAGCTGATGAATTTCTTGGGTCGAGTAAACAAATTTTCCTAATCTTTCTGTTCAAGCGCCATCTAC,0.716 RPM ratio (pull-down/input)
14,GATGATTGTTCTCCCAGCTGATGAATTGTTGATCTCGAGTAAACAAATTTTCCTAATCTTTCTGTTCAAGCGCCATCTAC,2.06 RPM ratio (pull-down/input)
15,GATGATTGTTCTCCCAGCTGATGAATTGTTGTCCTCGAGTAAACAAATTTTCCTAATCTTTCTGTTCAAGCGCCATCTAC,2.28 RPM ratio (pull-down/input)
16,GATGATTGTTCTCCCAGCTGATGAATTAGTGCGTTCGAGTAAACAAATTTTCCTAATCTTTCTGTTCAAGCGCCATCTAC,1.1 RPM ratio (pull-down/input)
17,GATGATTGTTCTCCCAGCTGATGAATTTCTTTATTCGAGTAAACAAATTTTCCTAATCTTTCTGTTCAAGCGCCATCTAC,0.979 RPM ratio (pull-down/input)
18,GATGATTGTTCTCCCAGCTGATGAATTAGAAGCTTCGAGTAAACAAATTTTCCTAATCTTTCTGTTCAAGCGCCATCTAC,0.996 RPM ratio (pull-down/input)
19,GATGATTGTTCTCCCAGCTGATGAATTTATTGGCTCGAGTAAACAAATTTTCCTAATCTTTCTGTTCAAGCGCCATCTAC,1.09 RPM ratio (pull-down/input)
20,GATGATTGTTCTCCCAGCTGATGAATTTTTTGATTCGAGTAAACAAATTTTCCTAATCTTTCTGTTCAAGCGCCATCTAC,1.02 RPM ratio (pull-down/input)
